# Hits are enriched below; roughly 2.3% of the tested compounds scored in any of these assays.
# M1 antag: blocks human M1 muscarinic receptor; CHO-K1 hM1, Fluo-8 calcium fluorescence, ACh EC80 antagonist; inhibition, % at 3 µM; P11229; hit rate 1.3% among 360,000;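 active = percent inhibition above its own plate's cutoff, namely the mean of that plate's compound wells plus 3 SD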;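 also: peak over basal fluorescence ratio during 140 s after agonist addition; 0% = ACh EC80 plus DMSO and 100% = DMSO alone without agonist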
# Target sequence (P11229 whole entry, looked up): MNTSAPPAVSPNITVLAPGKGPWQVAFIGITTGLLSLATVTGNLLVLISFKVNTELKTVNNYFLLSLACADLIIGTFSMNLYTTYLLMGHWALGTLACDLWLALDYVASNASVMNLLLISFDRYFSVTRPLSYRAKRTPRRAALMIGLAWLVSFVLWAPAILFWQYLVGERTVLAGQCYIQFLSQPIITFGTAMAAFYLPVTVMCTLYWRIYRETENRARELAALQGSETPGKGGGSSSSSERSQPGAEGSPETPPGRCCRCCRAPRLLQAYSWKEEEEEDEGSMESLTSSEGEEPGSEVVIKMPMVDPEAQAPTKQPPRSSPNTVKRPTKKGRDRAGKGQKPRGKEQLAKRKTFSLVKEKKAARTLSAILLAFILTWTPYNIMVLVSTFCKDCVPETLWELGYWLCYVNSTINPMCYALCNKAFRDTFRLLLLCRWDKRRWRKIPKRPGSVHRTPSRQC
# CHRM1 agonist: activates human CHRM1 receptor; P11229; CHO-K1 hM1, Fluo-8 calcium fluorescence, agonist mode; 0% DMSO, 100% acetylcholine EC100; activation, % at 3 µM; hit rate 0.33% among 360,000; AID 588814;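 active = activation above the run's mean compound activation plus 3 SD, cut at about 16% in these data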;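 also: peak over basal fluorescence ratio within a 140 s kinetic read after compound addition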
# M1 ag parental: M1 agonist counterscreen hit in parental CHO-K1 cells | Fluo-8 calcium fluorescence; scaled to maximal ATP response, vehicle zero | hit rate 0.48% among 360,000 | activation, % at 3 µM; in the data active = activation above about 15%;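 also: untransfected CHO-K1 host cells lacking M1 receptor as counterscreen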
# CHO-K1 Ca PAM: M1 PAM counterscreen hit in parental CHO-K1 cells; ATP EC20, Fluo-8 calcium fluorescence; 0% at ATP EC20, 100% at ATP max; hit rate 0.02% among 360,000; activation, % at 3 µM;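 active = activation above the run cutoff, the mean activation of all test compounds plus 3 SD, cut at about 40% in these data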;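 also: peak over basal fluorescence ratio in a 140 s read after ATP addition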
# CHO-K1 Ca antag: nonselective inhibitor or artifact in parental CHO-K1 cells. hit rate 0.6% among 360,000. inhibition, % at 3 µM. ATP-induced calcium, Fluo-8 fluorescence;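 active = inhibition above a per-plate cutoff, the plate's mean sample inhibition plus 3 SD, cut at about 24% in these data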;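 also: 0% = DMSO plus EC80 ATP and 100% = DMSO alone without ATP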
# M1 PAM: human CHRM1 positive allosteric modulation; P11229; CHO-K1 hM1, Fluo-8 calcium fluorescence, ACh EC20; 0% = ACh EC20, 100% = maximal ACh; activation, % at 3 µM; hit rate 0.088% among 360,000; AID 588819; in the data active = activation above about 19%, passing the limit was not always enough
# * marks the source's active call; other numbers are inactive results; / = no result shown; + = active, no number.
SMILES,M1 antag,CHRM1 agonist,M1 ag parental,CHO-K1 Ca PAM,CHO-K1 Ca antag,M1 PAM
O=C(Nc1ccc(S(=O)(=O)Nc2ncccn2)cc1)c1ccco1,0,-4,1,16,-9,7
CC1(C)Cc2ccccc2C(N/N=C/c2ccc(Cl)cc2)=N1,-18,-4,0,-14,12,6
O=C(C(Cc1ccccc1)N1C(=O)c2ccccc2C1=O)N1CCc2ccccc21 (centres undefined),-12,-1,0,-7,26*,11
O=[N+]([O-])c1cccc(NC(=S)NCCc2ccccc2)c1,8,-1,12,-10,31*,-12
Cc1cc(N2CCOCC2)nc(NCc2ccccc2)n1,21,-3,16*,-9,4,-23
O=c1c2ccccc2ncn1-c1ccc([N+](=O)[O-])cc1[N+](=O)[O-],2,6,19*,-20,2,-8
O=C(c1cccc(Cl)c1)N1CCN(Cc2ccc3c(c2)OCO3)CC1,-3,-6,0,0,-3,-2
O=C(/C=C/c1ccccc1)CC(O)(c1ccccc1)C(F)(F)C(F)F (centres undefined),38*,-8,17*,23,-7,-22
COc1ccc(S(=O)(=O)N(Cc2ccco2)Cc2cc3ccccc3[nH]c2=O)cc1,10,0,7,21,-17,-9
COC(=O)c1ccc(N2CCOCC2)c(NC(=O)Nc2cccc(OC)c2)c1,-6,-4,0,-8,14,5
COCCNc1nc(N)c([N+](=O)[O-])c(NCc2ccccc2)n1,-2,-1,2,-5,-15,8
COCC(C)n1c(C)cc(C(=O)COC(=O)c2cc(=O)[nH]c3ccccc23)c1C (centres undefined),0,1,1,1,-1,2
Clc1cccc(Cl)c1C[n+]1ccc2ccccc2c1,31*,-12,1,-9,2,-17
Clc1ccc(OCc2nnc(SCCN3CCCCC3)n2Cc2ccco2)cc1,99*,-5,0,-9,18,-21
Cc1ccc2cc3c(N)[nH]nc3nc2c1,-15,-6,0,7,-1,6
C(#Cc1ccccc1)CN1CCCCC1,1,-15,3,18,-12,-6
COc1ccc(C2(SCC(N)C(=O)O)c3ccccc3-c3ccccc32)cc1 (centres undefined),-9,-5,0,6,-25,9
COC(=O)c1ccc(/C=C/C(=O)OCC(=O)Nc2sccc2C(N)=O)cc1,47*,5,16*,-17,10,-25
CCS(=O)(=O)N1CCN(S(=O)(=O)c2ccc(Cl)s2)CC1,37*,-2,0,0,-1,-13
COc1ccc(OCC(=O)NC(=S)Nc2ccc3c4c(cccc24)CC3)cc1,8,-1,22*,14,13,-1
NCCNC[C@@H]1COC2(CCCCCCCCCCC2)O1,-16,-3,1,11,-5,21
CCN(CCCNC(=O)C1CCN(S(=O)(=O)c2cccc3nonc23)CC1)Cc1ccccc1,47*,-5,0,-6,-5,-20
Cc1cccc(NC(=O)COC(=O)c2ccc(S(=O)(=O)N3CCCCCC3)cc2)c1,-12,-3,0,-21,-1,9
Cc1cc(N2CCCCC2)nc(NCc2ccccc2)n1,16,21*,20*,0,13,-24
CCC(=O)Nc1nc(-c2ccc3c(c2)CC(C)N3S(C)(=O)=O)cs1 (centres undefined),-2,-5,4,11,0,-1
SMILES,M1 antag,CHRM1 agonist,M1 ag parental,CHO-K1 Ca PAM,CHO-K1 Ca antag,M1 PAM
COc1ccc(CC(=O)Nc2ccc(-c3cn4ccc(C)cc4n3)cc2)cc1,4,-3,1,7,-5,-2
COc1ccc(-c2cc3c(=O)n(CC(=O)NCc4ccccc4F)ncn3n2)cc1,10,0,4,6,26*,-12
Cc1c(-n2c(-c3ccccc3)nc3ccccc3c2=O)c(=O)n(-c2ccccc2)n1C,6,-5,21*,11,3,-3
COc1cc(/C=C/C(=O)OC(C)C(=O)Nc2c(C)n(C)n(-c3ccccc3)c2=O)ccc1O (centres undefined),-7,-2,0,-5,5,6
O=C(NCCO)c1cccc(-c2cnc3cccnn23)c1,-10,-3,1,14,-16,3
CCC(C)c1ccccc1OCCOCCN1CCCC1 (centres undefined),18,-8,3,24,-12,-17
CC1(C(=O)Nc2ccc3c(c2)OCCO3)CCC(=O)N1CC(F)(F)F (centres undefined),-9,-5,1,13,3,11
Cc1ccccc1NS(=O)(=O)c1ccc2c3c(cccc13)C(=O)N2C,3,2,5,8,-18,3
COc1ccc(OCCCC(=O)OCC(=O)N2CCN(S(=O)(=O)c3ccc(C)cc3C)CC2)cc1,9,11,10,5,2,4
CC1CCC(C(C)C)C(OC(=O)Cn2c(-c3ccc(Br)cc3)[n+](C)c3ccccc32)C1 (centres undefined),23*,-16,3,20,7,-29
CCOC(=O)c1ccc(N=C2SC(C(=O)NCCc3ccccc3)CC(=O)N2C)cc1 (centres undefined),8,-5,1,-12,-9,-1
CC(C)c1nnc(NC(=O)C2c3ccccc3Oc3ccccc32)s1,45*,1,2,17,-5,-19
CN(CC(=O)Nc1ccccc1Cl)C(=O)CSc1nncn1C,0,-2,1,-2,1,8
Cc1ccc(OCCC(=O)Nc2cc(S(=O)(=O)N3CCOCC3)ccc2N2CCCC2)cc1,-10,-7,0,-6,-5,7
CCCC(=O)c1ccc(N2CCN(C(=O)c3cccs3)CC2)c(F)c1,42*,-3,15*,-11,11,-23
COc1ccc(/C=C2\CN(Cc3ccccc3)C/C(=C\c3ccc(OC)c(O)c3)C2=O)cc1O,28*,-2,7,10,4,-16
O=[N+]([O-])c1ccc(C2=NN(c3ccccc3)C(c3ccco3)C2)cc1 (centres undefined),71*,78*,71*,-16,59*,-22
COc1ccc(Br)cc1C(=O)Nc1ccccc1N1CCN(C(=O)c2ccccc2)CC1,-2,0,0,-11,2,12
O=C(CN1C(=O)NC2(CCCC2)C1=O)OCC(=O)c1cccc(Cl)c1,11,-2,1,-18,0,-1

# Screens deposited in PubChem by The Scripps Research Institute Molecular Screening Center.
